In the OligoGym collection:

biological target: HEPH; assay: pooled miR-30 sensor sort-seq; sequence = guide strand; settings: shRNA
Also: reference of the scale not given here.

Sequence	sensor-assay potency score (higher = more potent)
TTGCGTCGTAGCTTTCTCTGTC	0.593
AATGTAACCATAACTGTCCTTC	-0.181
TAGATGGTCTTCTTGTAGGTTC	-0.407

biological target: HERC1; assay: as above; settings: shRNA

Sequence	sensor-assay potency score (higher = more potent)
TAGTGGTTGAGAAACATTCTAA	-0.582
TAACAGAATGGACATCTGCTGA	-0.647
TAACAGACACATCCTTTCGATA	-0.966
TTTCTGTAGTGAACATAGCAGT	-0.617
TATTGTAACCCACTTCTGCGGT	-0.596
TAGTTGTCCATGTCGATTGAGC	-0.739
TATTCATGTAAAACTGTCCTTT	-0.17
TTATGTTCTTATAACATCTATG	-0.965
TTGTCCATGTCGATTGAGCGGC	-0.831
TTCTGCACTAGTCACATTGGTC	-0.675
TTCTCCAACCAGCTTAACCTTC	-1.11
TTCATAGGCATACTGCTCCTGA	-0.419

biological target: HERC3; assay: as above; settings: shRNA

Sequence	sensor-assay potency score (higher = more potent)
TATCTGAACAACACCATTGATT	-0.697
TACATTGAGTAACTTCTTGTAG	0.402
TTGAACTATATGCACACACATA	-1.08
ATAATATCTGAACAACACCATT	-1.67
TTCAGCTTTTGTATTAACCTGG	0.299
TAACTTCTCAAATAACACCCTA	-0.57
TACTTTGCCACCACACACCTTT	0.0362
TTTACATTGAGTAACTTCTTGT	-0.154
TAGCTTTCTCGGCAGATCGTGA	-0.772
TTGTGCTCTACAAAACACGTGT	0.203
TTATCTAGTACTTTGCTGGGGT	0.669

biological target: HES7; assay: as above; settings: shRNA

Sequence	sensor-assay potency score (higher = more potent)
TTCCGGAGGTTCTGGTCCCGGG	-1.41
TTTGGGGCGCAGATAGCCGTGC	-0.737
TCCGCTTTCTCCAGCTTCGGGT	-1.29
TTTCTCCAGCTTCGGGTTCCGG	-1.22
TTGGGCGCCCCGTCTTGTCTGT	-1.06
ATATAGACCACATCTCACCCGC	-0.0228
TTCGCTCCCTCAAGTAGCCCAC	-0.598
AACCGGACAAGTAGCAGCTGGC	-1.06
AAACCGGACAAGTAGCAGCTGG	-0.705
TATCTCCGCTTTCTCCAGCTTC	-1.2
AGCGGCTTGAGCATCTTGGGGC	-0.755
AAGCGAAGCAGGCACTCGCGGA	-1.48
